According to PubChem BioAssay AID485297 (National Center for Advancing Translational Sciences (NCATS), 2010):
The whole screen tested about 320,000 compounds, of which about 9,100 (2.8%) were called active. Inconclusive results (about 3%) are left out. The call rests on the fitted dose curve; in most records, active means well fitted activation curve with a large enough effect; inconclusive means small, poorly fitted or top-dose-only effect; inactive means no such curve, though single readings can be large or run the other way. The sample as a whole holds a higher share of actives than the screen did.

Assay: qHTS Assay for Rab9 Promoter Activators; further: nearly all actives have a fitted effect of over 60% in size; on activation, negative = inhibition: % of control where 0% means no effect
Settings: Huh7 Rab9 promoter-luciferase reporter, luminescence, 24 h; series mostly up to 9.22 µM; activation, negative = inhibition: at the top concentration
Method in brief: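 Promoter activation is measured as luciferase luminescence in Huh7 cells stably transfected with a Rab9 promoter–luciferase construct, following 24 h compound exposure at 37 °C and 10 min reagent incubation at ambient temperature.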
Potency means the concentration at half of the fitted maximal effect.

activation, negative = inhibition, inactive:
COc1cc(OC)cc(-c2c(-c3cccs3)c3cc(-c4ccc(OC)nc4)ccc3n2C)c1 -5.18%, O=C(OCC(=O)N1CCOCC1)c1ccc2ccccc2c1 23.1%, COc1ccc(CCNC(=O)CSc2nnc(CNC(=O)c3cccs3)o2)cc1OC -2.09%, N/C(=N\OC(=O)/C=C/c1ccccc1)c1ccc(Br)cc1 3.85%, COc1cccc(NC(=O)COC(=O)/C=C/c2ccco2)c1 -3.31%, CCCn1c(=O)c(C(=O)Nc2cc(C)ccn2)c(O)c2ccccc21 13.5%, COc1ccccc1N1CC(C(=O)NCCN2C(=O)S/C(=C\c3cccnc3)C2=O)CC1=O (centres undefined) -3.77%, COc1cc(/C=C2\SC(=O)NC2=O)ccc1OCc1ccc(Cl)nc1 -1.24% [at 1.84 µM], COc1ccccc1-n1ccnc1SCC(=O)NC(C)(C)C -2.9%, COc1ccc(Cn2c(=S)[nH]c3cc(C(=O)N4CCCCC4)ccc3c2=O)cc1 1.59%, Cc1cc(C)c2nc(SCC(=O)N(C)C3CCS(=O)(=O)C3)cc(C)c2c1 (centres undefined) -3.36%, CCN(c1cccc(C)c1)S(=O)(=O)c1ccc(-c2coc(C)n2)cc1 0.0972%, COc1ccc(C(=O)NC2CCN(C(=S)Nc3ccccc3)CC2)cc1 3.06%, O=C(c1cc(-c2cccc(O)c2)on1)N1CCc2ccccc2C1 -2.35%, CCCN(CC1CC1)C(=S)NC(=O)c1ccccc1Br -4.09%, COc1ccc(OC)c(/C=C/C(=O)c2ccc3c(c2)OCO3)c1 -4.56%, O=C1C=C(c2ccnc3cc(Cl)ccc23)C[C@@H](c2ccc3c(c2)OCO3)C1 -5.37%, O=C(CCc1nc2sc3c(c2c(=O)[nH]1)CCCC3)NCC(=O)Nc1ccccc1Br -0.0082%, CN1CCN(S(=O)(=O)c2ccc(N3CCN(c4ccccc4O)CC3)c([N+](=O)[O-])c2)CC1 -3.77%, CCOc1ccc(NC(=O)CN(C)C(=O)c2cccc(S(=O)(=O)N3CCCC3)c2)cc1OCC -0.932%, COc1ccc(CNC(=O)c2ccc(NS(=O)(=O)c3ccc4[nH]c(=O)[nH]c4c3)cc2)cc1OC 0.821%, CCC(C)N(C(=O)CSc1ncnc2c1cnn2-c1ccccc1)C1CCS(=O)(=O)C1 (centres undefined) -2.26%, CCCCc1ccc(NS(=O)(=O)c2cccc(C(=O)N3CCCN(C)CC3)c2)cc1 -0.577%, Nc1nonc1C(=O)NCCc1ccccc1 -3.41%, Nc1c(-c2cccc(Cl)c2)cnn1-c1cccc([N+](=O)[O-])c1 10.8%, CCc1ccc(NC(=O)Cn2nnc(C(=O)NCc3ccc4c(c3)OCO4)c2N)cc1 -9.68%, COC(=O)c1cc(NS(=O)(=O)c2ccc3c(c2)c(=O)n(C)c(=O)n3C)cc(C(=O)OC)c1 -1.46%, O=C(CN1CCN(c2ccccn2)CC1)N1CCc2ccccc21 -2.95%, COc1ccc(C2/C(=C(/O)c3ccccc3)C(=O)C(=O)N2C)c(OC)c1 (centres undefined) -1.85%, Cc1occc1-c1nnc(SCC(=O)NC2(C#N)CCCC2)n1C -3.34%, Cc1ccn2cc(C(=O)NC3CCN(Cc4ccccc4)CC3)nc2c1 -8.26%, COC(=O)c1cccc(NC(=O)c2cccc(N3C(=O)CCC3=O)c2)c1 -2.95%, Cc1ccc(NC(=O)CN(C)C(=O)COC(=O)c2nccnc2N)cc1 -6.5%, Cc1nn(C(C)C(=O)N2CCOCC2)c(=O)c2nn(-c3ccccc3)c(C)c12 (centres undefined) -3.34%, Cc1[nH]c2ccccc2c1C(=O)C(C)Sc1nnc(C2CC2)o1 (centres undefined) -3.47%, O=C(Nc1cccc(F)c1)NC1CCCc2ccccc21 (centres undefined) 1.16%, CCOC(=O)[C@H]1[C@H]2COc3ccc(C)cc3[C@@H]2N2C(=O)CN(Cc3ccc(F)cc3)C(=O)[C@@]12C 2.24%, O=C(CCNS(=O)(=O)c1ccccc1)NCCCc1ccccc1 2.02%, COc1ccc(C(=O)/C=C/c2ccc(OC3CSC3)cc2)cc1 1.39%, COc1cc(OC)cc(C(=O)NCC(=O)OCc2csc(-c3ccccc3)n2)c1 -5.11%, O=C(Nc1ccnc(-c2ccncc2)n1)c1cccs1 -2.43%, COc1cccc(C(=O)OCC(=O)c2[nH]c(C)c(C(C)=O)c2C)c1 -7.27%, Cn1sc(NC(=O)c2ccccc2)nc1=O 16.5%, CC(OC(=O)Cc1ccc(F)cc1)C(=O)N1CCc2ccccc21 (centres undefined) 1.57%, O=S(=O)(c1ccc(SCc2ccccc2)nc1)N1CCCCCC1 -1.04%, Cc1cc(NC(=O)CSc2nnc(-c3ccc(Cl)s3)o2)no1 -1.01%, Cc1ccc(NC(=O)COC(=O)C2C3CC4OC(=O)C2C4C3)cc1Cl (centres undefined) 3.77%, O=C(OCC(=O)N1CCc2ccccc21)C1CCCN1S(=O)(=O)c1ccc(Cl)cc1 (centres undefined) -5.54%, Cc1ccc2c(CN3CCN(S(=O)(=O)c4ccccc4C(F)(F)F)CC3)cc(=O)oc2c1 -8.96%, O=C(C(=O)N1CCc2ccccc2C1)N1CCc2ccccc2C1 -5.85%, CCOCc1c(C(=O)N2CCN(Cc3ccc(Br)s3)CC2)oc2ccccc12 -5.16%, Cc1ccc(NC(=O)Cn2nnc(C(=O)NCc3ccco3)c2N)c(C)c1 -1.28%, COc1ccc(/C=N/NS(=O)(=O)c2ccc(NC(C)=O)cc2)cc1 -2.84%, CC(C)CC(=O)NC(=S)NCc1ccccc1 -0.334%, Nc1ccc(-c2sc(N)nc2-c2ccccc2)cc1 -1.5%, O=C(Nc1nnc(-c2ccccc2)o1)c1cc(-c2cccs2)nc2ccccc12 -1.42%, C=CCn1c(=O)c(C(=O)Nc2ncccc2O)c(O)c2ccccc21 -1.04%, Cc1ccc(OCC(=O)N2CCN(S(=O)(=O)c3ccc(Cl)s3)CC2)cc1C -6.05%, O=C(Nc1ccc(C(=O)N2CCCCC2)cc1)c1cccc([N+](=O)[O-])c1 2.09%, COc1ccc(OC)c(NC(=O)c2cnn(-c3ccccc3Cl)c2NC(=O)c2ccco2)c1 3.75%, CCOC(=O)C1CCCN(C(=O)c2ccc(C)c(S(=O)(=O)N3CCCCC3)c2)C1 (centres undefined) -3.63%, O=C(O)/C=C/c1ccc2c(c1)OCCO2 0.952%, O=C1Cc2cc(S(=O)(=O)Nc3cccc(F)c3)ccc2N1 1.59%, Cc1cccc(N(C)C(=O)CN2C(=O)COc3ccc(S(=O)(=O)N4CCCCCC4)cc32)c1 -3.86%, COc1ccc(Cc2nnc(NC(=O)c3ccc(OC)cc3OC)s2)cc1 28.2%, COc1ccc(S(=O)(=O)Nc2cc(C)on2)cc1NC(C)=O 1.82%, COc1ccc(-c2nnc(SC(C)C(=O)NC3CC3)o2)cc1 (centres undefined) 3.52%, CCCNC(=O)CCc1c(C)nc2c(c(C)nn2-c2ccc(C)cc2)c1C -3.89%, Cc1ccc(C(=O)c2c(NC(=O)c3ccccc3)sc(C)c2C)cc1 -0.247%, COC(=O)CSc1nnc(-c2cccnc2)o1 -5.2%, Cc1ccc(OS(=O)Nc2cccc3nccnc23)cc1 (centres undefined) 7.91%, Cc1ccc(C(=O)OCC(=O)Nc2ccc(Cl)cn2)cc1S(=O)(=O)N1CCOCC1 -2.58%, CCN(CC)S(=O)(=O)c1cc(C(=O)Nc2cc(S(=O)(=O)N3CCOCC3)ccc2N2CCCC2)ccc1F -1.3%, COc1ccc(OC)c(/C=C/C(=O)OCC(=O)Nc2ccc3c(c2)OCCO3)c1 8.75%, Cc1cc(C)n2nc(C(=O)OCC(=O)N(C)CC(=O)Nc3ccc(F)cc3)nc2n1 -4.64%, COc1ccc(S(=O)(=O)N2CCOCC2)cc1NC(=O)Cc1coc2cc(C)ccc12 -2.27%, CN1CCN(S(=O)(=O)c2ccc(NC(=S)NC(=O)C3CC3)cc2)CC1 2.23%, O=C(Nn1cnc2ccccc2c1=O)c1ccccc1 -0.0477%, CN(CC(=O)NC1CCN(Cc2ccccc2)CC1)S(=O)(=O)c1ccc(Cl)s1 -4.41%, N#C/C(=C1/CCCN1)c1ccccn1 -3.34%, COc1ccc(S(=O)(=O)N2CCOCC2)cc1NC(=O)CSc1cc(C)ccc1C -1.36%, CCN(CC(=O)Nc1c(F)cccc1F)C(=O)c1ccc(-c2ccc(C(C)=O)cc2)o1 -4.82%, COc1ccccc1P(=O)(c1ccccc1)c1ccccc1NC(C)=O (centres undefined) -1.37%, CCCC(=O)Nc1ccc2c(c1)nc(CCNC(=O)c1ccco1)n2C 1.93%, CN(C)C(=O)COC(=O)c1cccc(S(=O)(=O)N2CC3(C)CC2CC(C)(C)C3)c1 (centres undefined) -3.32%, COc1ccc(OCC(=O)Nc2nnc(-c3ccco3)s2)cc1 -2.66%, Cc1ccc(F)cc1S(=O)(=O)Nc1cccc(C(=O)N2CCCC(C(N)=O)C2)c1 (centres undefined) -1.43%

Potency, active:
COc1ccccc1OCC(=O)O/N=C(\N)c1ccccn1 3160 nM, Nc1ccc(-c2nnc(-c3ccccc3)o2)cc1 3980 nM, Cc1ccc2nc(-c3ccc(Br)cc3)cn2c1 316 nM, CS(=O)(=O)N1CCc2nc(-c3ccccc3)sc2C1 1580 nM, O=C(NCCOc1ccccc1)c1ccccc1 708 nM, COc1ccc(CNC(=O)c2ccc3oc(C(C)C)nc3c2)cc1 2820 nM, O=C(NC1=NCCS1)c1ccc(Cl)s1 3980 nM, CC(C)c1ccc(C(=O)NCCCc2ccccc2)cc1 3160 nM, Cc1ccc(-n2c(SCC(=O)N3CCC(C(=O)O)CC3)nc3ccccc3c2=O)cc1C 2820 nM, Cc1ccn(-c2cccc(-n3ccc(C)n3)n2)n1 2820 nM, C1=C(CCNc2ncnc3c2cnn3-c2ccccc2)CCCC1 2820 nM, Cc1ccc(F)c(NC(=O)CCc2ccccc2)c1 2820 nM, O=C(Nc1cc(C(F)(F)F)ccc1Cl)c1cc2nc3c(c(C(F)(F)F)n2n1)CCCC3 1780 nM, COc1ccc(C2=Nc3cc(C)ccc3OC2)cc1 562 nM, COc1cccc(-c2nc3cc(C)ccc3o2)c1 3980 nM, Cc1cccc(Nc2nc(-c3ccccc3)cs2)n1 3980 nM, CCn1c(=N)n(CC(=O)c2cccc(OC)c2)c2ccccc21 3160 nM, CCCNC(=O)c1c(Cl)cnn1-c1ccc(C)cc1 2510 nM, Cc1ccc(-n2c(C)cc(C(=O)CSc3nnc4ccccn34)c2C)cc1 398 nM, COc1cc(SC)ccc1C(=O)NCCOc1ccccc1Cl 3980 nM, CC(C)c1ccc(Nc2nnc(SCC(=O)c3nnc(-c4ccccc4)o3)s2)cc1 4470 nM, N#Cc1ccc(C2N=C(c3ccccc3)NO2)cc1 (centres undefined) 1780 nM
